Screening data from PubChem BioAssay.
aSyn UTR act: Activators via SNCA 5'UTR binding, MLPCN; alpha-synuclein 5'UTR reporter, activators screen; activity score, % (tested at 7.5 µM), hits read low; 300,000 compounds, 7.1% hits; in the data active = activity score below about -60%
Starred values were filed as active, the others as inactive. These entries were drawn from the full list.

`CCOc1ccc2[nH]c(C(=O)N/N=C/c3ccc(OC)cc3)cc2c1` gave aSyn UTR act 75.9.
Cc1cc(C)c(S(=O)(=O)Nc2ccc(N(C)C)cc2)c(C)c1-n1cnnn1 was read as aSyn UTR act -79.2*.
`Cc1cc(-n2c(C)cc(C(=O)COc3ccccc3[N+](=O)[O-])c2C)no1` gave aSyn UTR act -67.5*.
`CCOC(=O)Nc1cc(Br)c2c(c1)OCCO2` gave aSyn UTR act -67.9*.
Screening CN1CCN(CC(=O)N(C)c2nc(-c3ccccc3)cs2)CC1 returned aSyn UTR act -150.1*.
COc1ccccc1OC(=O)Nc1ccc(Cl)cc1 was read as aSyn UTR act -83.2*.
For Nc1nn(-c2ccccc2)c(N)c1N=Nc1ccccc1 the results were aSyn UTR act -105.6*.
`CCc1ccc(C(=O)CSc2ncn[nH]2)cc1` gave aSyn UTR act -114.5*.
`Cc1cccc(NC(=S)N=Nc2c(O)n(C)c3ccc(S(=O)(=O)N4CCOCC4)cc23)c1` gave aSyn UTR act 83.4.
Screening Cc1ccc2c(COC(=O)c3ccc(NC(=O)CC#N)cc3)cc(=O)oc2c1C returned aSyn UTR act -68.7*.
Screening C/C(CC(=O)Nc1ccc(F)cc1F)=N\NC(=O)C(=O)N1CCCCC1 returned aSyn UTR act -68.3*.
O=C(c1ccccc1)c1ccc(N2CCCC2)cc1 was read as aSyn UTR act -108.6*.
CCOc1ccc(C(=O)NC(Cc2ccccc2)C(=O)OC)cc1 (stereo unspecified) was read as aSyn UTR act -103.9*.
COc1ccc(CN=Cc2[nH]c3ccc(Br)c(Cl)c3c2O)cc1 was read as aSyn UTR act -77.7*.
Screening COc1ccc2cc(C(=O)C3CCCN(C(=O)CCc4cnn(C)c4)C3)ccc2c1 (stereo unspecified) returned aSyn UTR act -82.4*.
Screening CN(C)/C=C(\C#N)C(=O)N/N=C/c1ccc(Cl)cc1 returned aSyn UTR act -65.6*.
Screening CC(C)(C)c1cnnn1-c1ccc(/C=N/Nc2ccc([N+](=O)[O-])cc2)cc1 returned aSyn UTR act -95.4*.
For Cc1ccc(-c2csc(NC(CO)c3nc4ccccc4n3CCOCCO)n2)cc1 (stereo unspecified) the results were aSyn UTR act -71.4*.
Screening COc1ccc(CN(C)CC(=O)Nc2ccccc2-c2ccccc2)c(OC)c1 returned aSyn UTR act 46.2.
COc1ccc(C(=O)CSc2nccn2C)c(OC)c1 was read as aSyn UTR act -79.8*.
`Cc1nc2cc(NCc3nc4ccccc4n3Cc3ccccc3)ccc2n1C` gave aSyn UTR act -96.3*.
`O=C(N/N=C/c1sc2ccccc2c1O)c1cccc2ccccc12` gave aSyn UTR act 91.6.
For O=c1oc2cc(OCc3ccc([N+](=O)[O-])cc3)ccc2c2c1CCCC2 the results were aSyn UTR act -65.4*.
COc1ccccc1C(=O)Nc1ccc(-c2nnn(CC(=O)N3CCN(C(=O)c4ccco4)CC3)n2)cc1 was read as aSyn UTR act -79.0*.
For N#Cc1cnc2nc(SCc3ccccc3)nn2c1 the results were aSyn UTR act -149.4*.
Cc1ccc2nc(Cl)c(/C=C/C(=O)c3ccco3)cc2c1 was read as aSyn UTR act -151.2*.
`CCc1ccc(C(O)(CC(C)C)C(CN2CCOCC2)c2ccccc2)cc1` (stereo unspecified) gave aSyn UTR act 56.5.
Screening CC1(c2ccc([N+](=O)[O-])cc2)Nc2ccccc2S1 (stereo unspecified) returned aSyn UTR act -83.2*.
For CC1CCCCN1S(=O)(=O)c1ccc(C(=O)Nc2sccc2C(N)=O)cc1 (stereo unspecified) the results were aSyn UTR act -105.8*.
`CC1CCN(C(C(=O)NC2CCCCC2)c2cc3c(cc2[N+](=O)[O-])OCO3)CC1` (stereo unspecified) gave aSyn UTR act -101.9*.
Screening COc1ccc2nc3sc(C(=O)NCCN4CCc5ccccc5C4)cc3cc2c1 returned aSyn UTR act -68.8*.
Screening Cc1ccc2c(C)nc(Nc3nc(CSc4nc5ccccc5[nH]4)cc(=O)[nH]3)nc2c1 returned aSyn UTR act 55.4.
`C1CCN=C(Nc2nc3c(s2)CCCC3)CC1` gave aSyn UTR act -138.9*.
For CN(C)/C=C(\C#N)C(=O)Nc1ccc(F)c(Cl)c1 the results were aSyn UTR act -142.8*.
`CCOC(=O)c1sc(Nc2nc(C)cc(C)n2)nc1C` gave aSyn UTR act 84.1.
CCCCCCCCCCCCCCCCn1cc[n+](C)c1 was read as aSyn UTR act 140.7.
`Cc1ccc(NC(=O)N2CCCCCC2)cc1C` gave aSyn UTR act -90.2*.
Screening CCCc1ccc(Oc2cc(C)nc(N3CCOCC3)n2)cc1 returned aSyn UTR act -63.5*.
For CCOC(=O)c1sc(-c2ccc(OC)cc2)cc1N the results were aSyn UTR act -158.4*.
O=C(Nc1cnc2ccccc2c1)c1cccc(-n2cnnn2)c1 was read as aSyn UTR act -89.3*.
Clc1cccc(Cl)c1Cn1ccc(C2CC2)n1 was read as aSyn UTR act -99.9*.
For Nc1c(C(=O)Nc2ccc3c(c2)OCCO3)nnn1Cc1cccc(F)c1 the results were aSyn UTR act -176.4*.
For O=C(CN1C(=O)c2ccccc2S1(=O)=O)c1ccc(Cl)cc1Cl the results were aSyn UTR act 77.7.
For Oc1ccccc1C=Nc1ccccc1-c1nc2ccccc2[nH]1 the results were aSyn UTR act -123.0*.
COc1cc(NC(=O)C(C)C)ccc1NC(=O)c1ccco1 was read as aSyn UTR act -92.1*.
